# Assay outcomes: PubChem, several laboratories
# PABP1 MLLE inh: inhibitors of microRNA-mediated deadenylation, human PABP1 MLLE binding; inhibition, % at 20 µM; 360,000 compounds, 0.36% hits; P11940; GST-MLLE / FITC-PAM2 fluorescence polarization; in the data active means inhibition above about 35%, passing the limit was not always enough;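 further: plate controls were DMSO wells with GST-MLLE for no effect and wells lacking GST-MLLE protein for full effect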
# HMGR II inh: E. faecalis class II HMG-CoA reductase inhibition. purified E. faecalis HMGR, NADPH absorbance 340 nm kinetic. inhibition, % at 10 µM. 190,000 compounds, 0.41% hits. AID 1066;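 active means inhibition above a set limit, the median over all tested compounds plus 3 SD, cut at about 9.5% in these data; inconclusive means no clear call, values can overlap the other calls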;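 further: enzyme runs in reverse so mevalonate oxidation gives rising NADPH absorbance; 0% = complete reaction with DMSO and 100% = background rate lacking mevalonate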
# PHOSPHO1 inh: PHOSPHO1 (human) inhibition; Q8TCT1; recombinant PHOSPHO1, absorbance phosphatase assay; inhibition, % at 13.3 µM; 290,000 compounds, 1.1% hits; AID 1565; in the data active means inhibition above about 60%
# Target sequence (Q8TCT1 whole entry, looked up): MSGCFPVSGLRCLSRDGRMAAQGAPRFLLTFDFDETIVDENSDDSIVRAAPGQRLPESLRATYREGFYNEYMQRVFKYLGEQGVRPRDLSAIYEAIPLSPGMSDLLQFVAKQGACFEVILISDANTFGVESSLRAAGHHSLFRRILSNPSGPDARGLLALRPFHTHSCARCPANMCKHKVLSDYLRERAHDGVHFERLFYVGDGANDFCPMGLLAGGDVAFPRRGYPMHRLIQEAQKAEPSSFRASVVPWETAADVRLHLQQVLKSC
# PABP FP inh: blocks human PABP binding to poly(A) RNA; P11940; 290,000 compounds, 1% hits; fluorescence polarization; AID 2014; calls only at 35 µM;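 further: calls also rest on retests at 20 µM and on dose response follow-up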
# eIF4H inh: inhibitors of RNA binding by human eIF4H; Q15056; eIF4H fluorescence polarization binding assay; inhibition, % at 35 µM; 290,000 compounds, 0.94% hits;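 further: calls also rest on retests at 20 µM and on dose response follow-up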
# Starred values were filed as active, the others as inactive; i = inactive; ? = inconclusive; · = no result given; + = active, no number. In the library only some 2.4% were active in any assay of this set; here they are far more common. Unless noted, how the calls were made is not given here.
SMILES,PABP1 MLLE inh,HMGR II inh,PHOSPHO1 inh,PABP FP inh,eIF4H inh
CC(C)CN1CCN(Cc2nc(C(C)C)cs2)CC1CCO (configuration not stated),3,11*,23,i,5
O=C(CSc1nc2ccc(S(=O)(=O)N3CCOCC3)cc2[nH]1)N1CCOCC1,26,0,67*,i,4
COC(=O)c1cc(NC(=S)Nc2cc(Cl)cc(Cl)c2)cc(C(=O)OC)c1,36*,-4,-12,i,-1
CC1(C(=O)Nc2ccc3c(c2)OCO3)CC1(Cl)Cl (configuration not stated),-7,·,48,i,5
COc1ccc(N=C2NC(=O)/C(=C/c3ccco3)S2)cc1,-22,·,9,i,66*
CC(=O)Nc1ccc(-c2ccnc3c2CC(C)(C(=O)Nc2ccc4c(c2)OCO4)O3)cc1 (configuration not stated),-4,·,·,·,·
O=C(NCc1ccccc1Cl)c1cc([N+](=O)[O-])ccc1Cl,0,19*,32,i,9
O=C1c2cccc3c([N+](=O)[O-])ccc(c23)C(=O)N1CCc1ccccn1,11,·,32,i,33
COc1ccc(CC(=O)O/N=C(\N)c2cccc([N+](=O)[O-])c2)cc1,6,-2,-2,+,?
OCCC1CN(Cc2nc(-c3ccccc3)cs2)CCN1C1CCCC1 (configuration not stated),-4,-3,64*,i,3
NC(=S)c1cnn2c(-c3cccc(C(F)(F)F)c3)ccnc12,38*,·,18,i,-4
Cc1csc(SC(C)c2nc3scc(-c4ccccc4)c3c(=O)[nH]2)n1 (configuration not stated),-14,·,30,i,-3
COc1ccc(OC)c2c1C(=O)C(Cl)=C(Cl)C2=O,58*,·,20,i,-10
COC(=O)C(NNc1ccccc1)(NC(=O)c1ccc(F)cc1)C(F)(F)F (configuration not stated),-3,3,92*,i,-5
CCCCOC(=O)Nc1ccc(S(=O)(=O)Nc2ccc([N+](=O)[O-])cc2)cc1,-3,-5,0,+,90
CC(C)CCNC(=O)CN(Cc1ccccc1)C(=O)CCC(=O)Nc1ccccn1,-4,·,27,i,-8
Cc1ccc(Nc2nnc(SCC(=O)NCc3ccco3)s2)cc1,-61,-5,74*,i,10
CC(C)NC(=O)C1(C)CCCCN1Cc1ccc(OCc2ccccc2)cc1 (configuration not stated),-9,·,·,·,·
CCN(C(=O)CSc1n[nH]c(-c2ccc(OC)cc2)n1)c1c(N)n(Cc2ccccc2)c(=O)[nH]c1=O,-34,·,·,·,·
CCN(CC)c1ccc(NC(=O)c2ccc(Br)o2)cc1,-5,3,71*,i,0
Cc1ccc2c(c1)c(C)cc(=O)n2CCC(=O)O,8,6,5,i,88*
O=C(NC(=S)Nc1cccc(S(=O)(=O)NC2=NCCC2)c1)c1cc(-c2ccco2)nc2ccccc12,69,·,-19,i,76
O=C(O)CCC(=O)/C=C/c1ccccc1,-7,12*,18,i,-1
CCOC(=O)C1(CCOc2ccccc2)CCN(Cc2cccc3nonc23)CC1,22,1,60*,i,5
NC(=O)c1cc2c3ccccc3ccn2c1-c1ccccc1,46*,·,27,?,?
SMILES,PABP1 MLLE inh,HMGR II inh,PHOSPHO1 inh,PABP FP inh,eIF4H inh
O=c1c2ccccc2nc2ccc(NCc3ccco3)nn12,81,-4,21,+,43
COc1ccc(CC(=O)Nc2cccc(-c3csc(C)n3)c2)cc1,-9,-1,12,i,2
CN1CCN(c2nc3c(c(=O)[nH]c(=O)n3C)n2CCCSc2nnnn2-c2ccccc2)CC1,-12,-5,26,i,3
COc1ccc(NC(=O)COC(=O)CNS(=O)(=O)c2ccccc2)cc1OC,5,-5,-18,i,-5
COC(=O)c1c(-c2ccco2)csc1NC(=O)C1CC=CCC1C(=O)O (configuration not stated),-9,1,40,+,85*
NC(Cc1ccccc1)c1csc(Nc2nccc(C(F)(F)F)n2)n1 (configuration not stated),-3,·,·,·,·
COc1ccc(CN2C(=O)c3ccccc3C2=O)cc1C(=O)N(C)CC(=O)Nc1ccc(F)cc1,2,·,·,·,·
CC1CCN(C(=O)CSc2nncn2-c2ccccn2)CC1,39*,-3,74*,i,-8
Cc1cc(C)c(S(=O)(=O)/N=C2/C=C(Sc3ncn[nH]3)C(=O)c3ccccc32)cc1C,45*,6,69*,i,7
COc1ccc(-n2nnnc2SCC(=O)NNC(=O)c2ccc([N+](=O)[O-])cc2)cc1,-61,-9,-2,+,63*
COc1ccc(CCNC(=O)CCCn2c(=S)[nH]c3ccsc3c2=O)cc1OC,-12,·,·,·,·
Cc1ccc(S(=O)(=O)NC(C(=O)Oc2cc3oc(=O)cc(C)c3cc2Cl)C(C)C)cc1 (configuration not stated),1,-4,-3,i,-11
COC(=O)C(=N/Nc1ccccc1C(=O)OC)/C(C)=N/O,9,·,24,i,0
COc1ccccc1OCC(=O)NNC(=S)NC(=O)c1ccco1,15,2,95*,i,7
COc1cc(C(=O)N[C@H](C(=O)NC(C)C23CC4CC(CC(C4)C2)C3)C(C)C)cc(OC)c1OC (some centres not stated),-8,-3,0,i,2
Cc1nc(SCC(=O)Nc2ccccc2)c2oc3ccccc3c2n1,-1,-3,23,i,8
CCCCc1c(O)nc(SCC(=O)Nc2cccc3ccccc23)n(-c2ccccc2OC)c1=O,41*,·,2,i,-3
CCCSc1nc2c(c(=O)[nH]c(=O)n2C)n1Cc1ccc(C)cc1,-72,0,-4,i,-2
CCN(CC)CCNC(=O)CCCCn1c(=S)[nH]c2c([nH]c3ccc(OC)cc32)c1=O,·,1,95*,i,5
COc1ccc(S(=O)(=O)N2CCCCC2)cc1NC(=O)CCNC(=O)c1ccco1,-1,·,·,·,·
COc1cc(/C=c2\sc3nc(-c4ccncc4)nn3c2=O)ccc1OC(C)=O,·,-1,87*,i,-8
CCOc1cc(C2C3=C(CCCC3=O)NC3=C2C(=O)CCC3)ccc1OCCO,41*,2,-31,i,-8
CCOC(=O)CC(=O)CSc1nnc(Cn2c(=O)sc3ccccc32)n1C,1,-7,71*,i,2
COc1cc(O)c2c(c1)OC(C)(C)CC2=O,-10,4,41,i,7
Cc1csc(NC(=O)c2ccc(S(C)(=O)=O)cc2)n1,-1,-8,-8,i,-4
